Our source for the INHIBITION values is ChEMBL document CHEMBL4513216, “Probing the Open Global Health Chemical Diversity Library for Multistage-Active Starting Points for Next-Generation Antimalarials” (ACS Infect Dis, 2020).

The campaign covered roughly 69,000 compounds. About 8,600 (12%) showed an effect of 50% or more. Shown is part of a subset that was picked to be rich in strong results.

The test system of the experiment is Plasmodium berghei. In words: Screen against P. berghei liver stage (PbLuc), transformed with Luciferase, at 10uM. In kind it is functional, HepG2. The following applies: tested at 10 uM.
For `OCCOCc1ncn2c1CN(Cc1cccs1)CCC2`, the INHIBITION is given as 21.8%.
Next, `Cc1noc(-c2ccc(N(C)Cc3ccncc3C)nc2)n1`: -3.58%; `Cc1noc(C)c1CN1CCO[C@H]2CN(C(=O)C3CCOCC3)C[C@H]21`: 29.4%; `CC[C@@H](C)[C@H](NC(=O)CCn1cc(C(C)=O)c2ccccc21)C(=O)O`: -27%.
Next, `Nc1c(N2CCCCC2)ncnc1N1CCOCC1`: 10.5%; `O=C(NCc1ccccn1)[C@]12COC[C@H]1CN(Cc1cccnc1)C2`: -17.2%; `O=C1CC(NS(=O)(=O)c2ccc(Br)cc2)CN1` (stereo not given): 53.7%.
Next, `CC(NC(=O)Cn1cccn1)c1ccc2c(c1)OCCCO2` (stereo not given): 62.1%; `CN1CC(=O)N(c2cccc(F)c2)CC12CCN(CC1CCOCC1)C2` (stereo not given): -4.23%.
With `O=C(CN1CCc2cncnc2C1)NC(c1ccccc1)C1CC1` (stereo not given), the INHIBITION is given as 24.4%.
The result for `O=C(Cc1noc(C(=O)NCCO)n1)Nc1cccc(C(F)(F)F)c1` reads 25.2%; that for `CC(C)c1cnc(CN(C)C2CCN(CCn3cc(C#N)cn3)C2)o1` (stereo not given), -6.44%.
`CN(C)C(=O)CN1CCCC1c1cccc(Cc2ccccc2F)n1` (stereo not given): the INHIBITION came to 42.6%.
The result for `O=C(CCC1CCCO1)NCCCO` (stereo not given) reads 51%; that for `O=C(Cn1nc(-c2ccc(F)cc2)oc1=O)NCC1CCCO1` (stereo not given), -36.1%.
`O=C(c1ccc(Cl)o1)N1CCCN(Cc2cscn2)CC1`: the INHIBITION was 50.4%.
Next, `CCc1noc(C(C)N(C)CC(=O)Nc2ccc(Br)cc2C)n1` (stereo not given): 74%; `COc1ccnc(N(C)Cc2ccccc2OC(F)(F)F)n1`: 15.2%; `CSC(C)C(=O)N1CCCN(Cc2cnn(C(C)C)c2)CC1` (stereo not given): -19.9%.
Next, `COc1ccc(C(=O)N2C[C@@H](O)[C@H](NCc3ncccc3C)C2)cc1`: 31.45%; `Cc1cnn(CCNCC(=O)NCCOc2ccc(F)cc2)c1`: 45.7%; `CC(=O)N1CCO[C@@H]2CN(S(=O)(=O)C3CC3)CC[C@@H]2C1`: 37.6%.
Regarding `O=C([C@@H]1C[C@@H]2CCN(C3CCOCC3)C[C@@H]2O1)N1CCOCC1`, the INHIBITION was determined as -9.26%.
As for `O=C1OCCCN1Cc1nc(-c2ccc(N3CCCCC3)cc2)no1`, the INHIBITION is listed as 55.5%.
Next, `Cc1cc(C(=O)N2CCC(c3nnc(Cn4ccnc4)n3C)CC2)cs1`: -40.5%; `O=C1CC2(CCCCN2C(=O)c2ccsc2)CN1CC1CC1` (stereo not given): 37.4%; `Cc1nnc(N2CCO[C@H]3[C@@H](OCc4ccccn4)CC[C@@H]32)s1`: 11.4%.
In the case of `NCC1[C@H]2CN(Cc3ccccc3)C[C@@H]12` (stereo not given in full), the INHIBITION is listed as 5.73%.
Consider `COCCNC(=O)NCc1cc(-c2ccncc2)n(C2CCCC2)n1`, for which the INHIBITION is 26.4%.
`CN(C)c1ncnc2c1CCN(CC1CCOCC1)CC2`: the INHIBITION worked out at 64.9%.
The result for `CCCc1nnc(N2CCC(N3CCCC3)CC2)o1` reads 79.8%; that for `N#Cc1cccc(CN2CC[C@@H]3CO[C@@H](CN4CCCC4)[C@@H]3C2)c1`, 23.3%.
Next, `CN(Cc1nc2ccccc2o1)C1CCCN(c2cccnn2)C1` (stereo not given): 28.8%.
Next, `c1cncc(OCc2noc3c2CN(Cc2ccco2)CC3)c1`: 38.5%; `Cc1cccnc1CN1CCN(c2noc(-c3ccccc3)n2)CC1`: -13.2%; `OCc1c(Cl)ncn1-c1ccccc1`: 46.4%.
`CCc1noc(CN(CC)Cc2cc3ccc(C)cc3[nH]c2=O)n1`: the INHIBITION is on record as 9.56%.
Next, `COC1COC2(CCN(CC3CCOCC3)CC2)C1` (stereo not given): 14%.
The result for `COc1ccnc(N(C)Cc2csc(C)n2)n1` reads -62.7%.
The result for `CC[C@@]1(O)CCN(CCCOc2ccc(C(N)=O)cc2)C[C@H]1O` reads 50.5%; that for `Cc1cc(F)c(S(=O)(=O)NCCCN2CCC(O)CC2)cc1F`, -1.53%.
Take `CC(C)(C)c1nc(CNc2cc3c(cc2Cl)NC(=O)CO3)no1`: the INHIBITION is 5.91%.
In the case of `O=C(c1cccc(F)c1)N1CCCC1c1ncc2c(n1)CCNC2` (stereo not given), the INHIBITION was 36.7%.
Next, `Cc1nc(C)c(C(=O)N2CCCC2c2nc(O)cc(C(C)C)n2)s1` (stereo not given): 13.5%; `CCS(=O)(=O)NCCN(CCO)C1CCc2ccccc21` (stereo not given): 29.4%.
Regarding `CC(=O)N1CCCC2(C1)CN(C(=O)c1ccncc1)CCO2` (stereo not given), the INHIBITION is 27.6%.
On to `CCNC(=O)NC(=O)CNc1cc(C#N)ccc1OCC`, for which the INHIBITION is -9.76%.
Next, `Cn1c(=NC(=O)CSCC(=O)Nc2nccs2)sc2ccccc21`: 32.8%; `Cc1cccc(Sc2nccn(C)c2=O)c1`: 20.3%.
Next, `c1ccc(OCc2nnc3n2CCN(CC2CCOCC2)C3)nc1`: 43.2%.
Next, `O=S(=O)(c1cc(F)ccc1N1CC(n2cccn2)C1)C(F)(F)F`: 26.8%.
Take `NS(=O)(=O)CCCNC(=O)c1cnc(-c2ccsc2)s1`: the INHIBITION came out at 41.4%.
The result for `Cc1nc(N(C)C)nc(N2CCC3(CC2)CNC(=O)O3)c1C` reads -12.1%; that for `COCCN1CCC(c2nc3ccc(NC(C)C)cn3n2)CC1`, 19.5%; that for `CC(=O)N1CCCC(c2ccccn2)C1` (stereo not given), 15.9%.
The result for `O=C(C1CC1)N1CCc2ccccc2C12CCNCC2` reads 55.4%; that for `COCC1CN(Cc2ccoc2)Cc2nnn(C)c21` (stereo not given), -6.21%; that for `CC(C)n1nc2c(cc1=O)CN(c1ncnc3ccsc13)CC2`, 86.8%.
The result for `Cc1ccc2c(c1)SCC(=O)N2Cc1noc(C2CCCO2)n1` (stereo not given) reads 14.9%; that for `CSCCc1c(-c2ccccc2)ncn1CCNc1cccnc1`, 63.6%.
Regarding `COc1cc(C)c(C)cc1S(=O)(=O)N(C)CC(=O)Nc1ccon1`, the INHIBITION came to 27.4%.
On to `CN(C)C1CCN(c2cc(-c3ccccc3)nc3ccnn23)C1` (stereo not given), for which the INHIBITION was 74.9%.
As to `CC(C(=O)NCc1ccc2c(c1)OCCO2)n1cncn1` (stereo not given), the INHIBITION is given as 46.6%.
Next, `CC(C)c1nn(C)c(N2CCOCC2)c1CNCc1nncn1C`: -18.9%; `CC(C)c1nc(CN2CCCC2Cn2cccn2)no1` (stereo not given): 19.6%.
